# This is part of a sample that, as a whole, favours compounds with a hit. Of some 83,000 tested, about 20% had one in any assay.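 Assay: single dose, 48 h. Readout: percent growth (0 = no net growth; negative = cell death). Active: <10.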 Values without a mark were called inactive. Activity calls are given as the source filed them.
# Experiments:
# Test in all cases: NCI-60 one-dose screen, 48 h (100 = growth as untreated, 0 = no growth, -100 = all killed)
# Conditions in all cases: 10 µM
# NCI-H23 lung = tested on: NCI-H23 lung
# NCI-H226 lung = tested on: NCI-H226 lung
# NCI-H322M lung = tested on: NCI-H322M lung
# HOP-62 NSCLC = tested on: HOP-62 NSCLC
# NCI-H460 lung = tested on: NCI-H460 lung
# HOP-92 NSCLC = tested on: HOP-92 NSCLC
# NCI-H522 lung = tested on: NCI-H522 lung
# A549/ATCC NSCLC = tested on: A549/ATCC NSCLC
# 786-0 renal = tested on: 786-0 renal
# COLO 205 colon = tested on: COLO 205 colon
SMILES,growth (NCI-H23 lung),growth (NCI-H226 lung),growth (NCI-H322M lung),growth (HOP-62 NSCLC),growth (NCI-H460 lung),growth (HOP-92 NSCLC),growth (NCI-H522 lung),growth (A549/ATCC NSCLC),growth (786-0 renal),growth (COLO 205 colon)
COc1ccc(-c2cc(C(=O)N=Nc3c(O)[nH]c4ccc(Br)cc34)c3ccccc3n2)cc1,5.57% (active),50.6%,70%,91.6%,5.22% (active),71.4%,57.7%,61.1%,80.1%,53.2%
CC1(C)CC[C@]2(C(=O)O)CC[C@]3(C)C(=CC[C@@H]4[C@@]5(C)C/C(=C/c6ccncc6)[C@H](O)C(C)(C)[C@@H]5CC[C@]43C)[C@@H]2C1,37.6%,38.2%,34%,42.1%,34%,4.52% (active),42.1%,19.9%,48.4%,37.2%
Cc1ccc(/C(CSc2nnc(-c3c[nH]c4ccccc34)n2-c2ccccc2)=N/O)cc1,53.3%,-41.1% (active),-42.4% (active),-56.6% (active),1.99% (active),-5.5% (active),23.8%,18.4%,2.17% (active),12.4%
CC(=O)Nc1ccc(-c2cn(-c3cccc(C(=O)Nc4ccc(Cl)c(C(F)(F)F)c4)c3)nn2)cn1,-67.6% (active),-72.8% (active),-18.7% (active),-60.2% (active),-73.3% (active),-30.8% (active),-63.2% (active),-43.4% (active),-34.4% (active),-40.9% (active)
O=C1Nc2cc(-c3ccc(NC(=O)c4cccs4)cc3)ccc2/C1=C/c1ccc[nH]1,66.4%,40.4%,99.3%,98.3%,83%,104%,79.4%,81.7%,98.5%,99.7%
COc1cccc2nc(Nc3cccc(NC(=O)c4ccc(CN5CCCN(C)CC5)c(C(F)(F)F)c4)c3)ccc12,-97.9% (active),-70.5% (active),-100% (active),-74.7% (active),-83.6% (active),-83.5% (active),-67.5% (active),-75.6% (active),-84.9% (active),-56.9% (active)
Cc1ccc(-c2nc3ccc(C(=O)N=Nc4c(O)[nH]c5ccc(Br)cc45)cc3[nH]2)cc1,-3.58% (active),91.7%,77.7%,68.7%,47.8%,88.3%,25%,87.1%,36.3%,61%
COc1ccc2nc(Cl)c(-c3cc(-c4ccccc4)nc(=O)[nH]3)cc2c1,57.9%,60.8%,78.1%,69.9%,18%,55.2%,66.9%,77.4%,57.8%,92.9%
CN1CCc2c(sc3ncnc(N/N=C/c4cn(-c5ccccc5)nc4-c4ccc(Br)cc4)c23)C1,8.68% (active),81.2%,33.5%,54.6%,18.7%,71.8%,54.7%,25.3%,65.7%,5.81% (active)
CC(C)(C)Nc1nc2cc(Cl)c(Cl)cc2nc1S(C)(=O)=O,-63.6% (active),-83% (active),98%,88.1%,73.1%,-5.25% (active),-80.6% (active),94.1%,44%,31.2%
CCCn1c(=O)c2[nH]c(-c3ccc(OCc4nc5ccccc5[nH]4)cc3)nc2n(CCC)c1=O,32.5%,-30.3% (active),59.7%,22.2%,6.69% (active),-6.45% (active),20.9%,38.6%,-48.5% (active),89.1%
Cc1noc2c(Cc3ccccc3)nn(CC(=O)N/N=C/c3ccc(Br)cc3)c(=O)c12,69.9%,32.5%,102%,43.3%,13.1%,35.1%,74.4%,18.1%,-24.9% (active),39.7%
O=C(O)CCCCCCCCCCN1C(=O)/C(=C/c2cnc(-c3ccccc3)s2)SC1=S,55.9%,103%,80.6%,115%,29.6%,52.1%,38.2%,46.1%,79.3%,141%
O=c1[nH]c2ccc(Cl)cc2cc1CSc1ccc(Nc2nccc(-c3ccc4ccccc4c3)n2)cc1,81.9%,50.5%,95.5%,85.8%,20.8%,88.1%,80.5%,22.7%,64.8%,31.8%
COc1cc(OC(F)(F)F)ccc1C(=O)Nc1sc2c(c1C#N)CCC(=O)C2,54.5%,87.9%,97.9%,84.8%,100%,95.2%,-36.3% (active),93.5%,97.5%,97.8%
COc1ccc2[nH]cc(/C=N/Nc3cccc(Cl)n3)c2c1,64.2%,48.4%,71.2%,59.3%,47.3%,27%,27.1%,69.8%,25.4%,57.5%
Cc1cc(C)nc(NS(=O)(=O)c2ccc(N/C(N)=N/c3nccc(-c4ccccc4)n3)cc2)n1,57.1%,49.6%,75.6%,70.3%,76.3%,43.6%,76.2%,63%,72.1%,91.1%
CCOC(=O)N/C(=C1/OCCN1C)[P+](c1ccccc1)(c1ccccc1)c1ccccc1,85.8%,93.1%,89.9%,97.6%,86.7%,59.1%,54.2%,89%,101%,41.3%
CC(=O)OC[C@@]1(C)C2CC[C@]3(C)C(CC=C4C5CC(C)(C)CC[C@]5(C(=O)Nc5ccccc5)CC[C@]43C)[C@@]2(C)C[C@@H](OC(C)=O)[C@@H]1OC(C)=O (stereo not given in full),40.2%,40.6%,61.1%,32.8%,32%,40.1%,42%,39.6%,45.7%,45.5%
CCOC(=O)C1=C(N)N(c2ccc(C)cc2)C2=C(C(=O)CC(C)(C)C2)C1c1ccccc1OC (stereo not given),109%,99.7%,93.4%,106%,111%,117%,97.6%,107%,99.6%,134%
Cc1ccc2nc(COc3ccc(C(=O)NNC(=S)NC(=O)c4ccccc4)cc3)[nH]c2c1,53.3%,60.7%,80.7%,45.4%,20.5%,80.6%,60.5%,53.9%,74.4%,84%
COc1ccc(-c2ccc(/C=N/NC(=O)c3[nH]c4ccc(Br)cc4c3-c3ccccc3)o2)cc1,50%,44.1%,70.4%,47.2%,16.8%,85.9%,-44.1% (active),42.5%,34.9%,63.1%
O=C(CNc1nc(-c2ccccc2)cs1)Nc1ccc(Cl)cc1[N+](=O)[O-],-57.3% (active),-54.2% (active),35.7%,-27.7% (active),5.09% (active),-14.2% (active),-82.8% (active),12.6%,4.95% (active),-64.7% (active)
CC1(c2ccccc2)NC(=O)N(CC(=O)Nc2ccc(C(=O)/C=C/c3ccc(Cl)cc3)cc2)C1=O (stereo not given),18.6%,-0.196% (active),51.1%,35.6%,21.5%,-10.4% (active),41.4%,6.84% (active),-21.5% (active),-24.4% (active)
COC(=O)C[C@](O)(CCCC(C)(C)O)C(=O)O[C@H]1C(OC)=C[C@@]23CCC(=O)N2CCc2cc4c(cc2[C@@H]13)OCO4,101%,79.4%,112%,93.1%,44.3%,116%,78.4%,94.9%,97.9%,118%
CC1=N/C(=C\c2ccc(N(C)C)cc2)C(=O)N1CCc1ccc(S(N)(=O)=O)cc1,98.5%,98.3%,107%,84.4%,107%,96.5%,87.2%,93.2%,101%,113%

# — PubChem BioAssay (NCI)
